Compound activity (PubChem)
Most compounds without a hit are left out; they make up all but 4.6% or so of the library.
Hsp90 Hop PPI = qHTS Assay for Disrupters of an Hsp90 Co-Chaperone Interaction; AlphaScreen TPR2A-His6 binding biotin-Hsp90 C-terminal peptide; actives 0.44% (n = 71,000); Potency, µM (titrated, usually from 57 µM), inactives show at the top dose activity change, negative = inhibition; active means well fitted curve in either direction with a large enough effect; inconclusive means small, poorly fitted or top-dose-only effect, or another doubt; further: on the % scale 0 is the no-effect control and ±100 the full control effect
PK Bst = Pyruvate Kinase; purified pyruvate kinase, luminescence ATP production; ribose 5-phosphate activator present at AC10; actives 1.2% (n = 51,000); Potency, µM; in the data active means potency below about 11 µM; inconclusive means mostly about 12 µM to 25 µM;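 the screen sought inhibitors and activators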;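 further: scaled between full activation by ribose 5 phosphate and full inhibition by luteolin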
15-hLO inh = qHTS Assay for Inhibitors of 15-hLO (15-human lipoxygenase). actives 1.4% (n = 74,000). purified 15hLO-1, xylenol orange hydroperoxide absorbance. AID 887, 2007. Polyunsaturated fatty acid lipoxygenase ALOX15 (Homo sapiens), P16050. Potency, µM (titrated, usually from 57.1 µM), for inactives: top-dose activity change, negative = inhibition, hits mostly inhibitors; further: on the % scale 0 is the no-effect control and ±100 the full control effect; nearly all actives have a fitted effect of over 55% in size
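Purified human 15hLO-1 (40 nM final) in 25 mM Hepes pH 7.5, 0.01% Triton X-100 was preincubated with compound 15 min at room temperature, then reacted 6 min with 50 uM arachidonic acid; hydroperoxide detected by Fe-XO, 573/405 nm absorbance ratio.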
USP2a inhib = qHTS Assay for Inhibitors of Ubiquitin-specific Protease USP2a; Ubiquitin carboxyl-terminal hydrolase 2 (Homo sapiens), O75604; USP2a enzymatic assay, qHTS inhibition; Potency, µM (doses to about 38.3 µM), for the others: at the highest dose activity change, negative = inhibition, most hits filed as inhibitors; actives 0.1% (n = 60,000); further: nearly all actives have a fitted effect of over 60% in size
Target sequence (O75604 whole entry, looked up): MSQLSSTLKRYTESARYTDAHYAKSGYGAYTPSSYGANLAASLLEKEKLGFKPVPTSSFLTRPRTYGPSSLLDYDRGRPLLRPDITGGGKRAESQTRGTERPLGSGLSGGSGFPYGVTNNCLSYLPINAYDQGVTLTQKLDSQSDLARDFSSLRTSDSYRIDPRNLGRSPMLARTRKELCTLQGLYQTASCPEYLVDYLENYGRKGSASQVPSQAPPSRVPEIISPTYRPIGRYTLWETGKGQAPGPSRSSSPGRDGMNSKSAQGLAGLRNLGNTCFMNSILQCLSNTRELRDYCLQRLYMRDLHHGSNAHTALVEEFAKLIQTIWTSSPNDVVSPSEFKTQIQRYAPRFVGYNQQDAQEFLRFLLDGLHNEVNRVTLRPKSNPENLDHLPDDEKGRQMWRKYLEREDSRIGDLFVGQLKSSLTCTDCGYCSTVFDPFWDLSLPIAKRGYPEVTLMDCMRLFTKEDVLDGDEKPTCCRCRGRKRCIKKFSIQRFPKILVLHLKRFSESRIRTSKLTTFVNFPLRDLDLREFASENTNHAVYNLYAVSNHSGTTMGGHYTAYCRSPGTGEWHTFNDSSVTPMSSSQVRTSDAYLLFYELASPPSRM
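Inhibition is measured in a cell-free coupled assay with 20 nM USP2 core, 20 nM Ub-PLA2 and 20 uM NBD C6-HPC, 2.5 h incubation. Activity normalized to NEM control.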
GBA mod = Glucocerebrosidase. actives 1.1% (n = 48,000). purified enzyme, resorufin glucoside fluorescence (screen aimed at inhibitors), 20 min. Lysosomal acid glucosylceramidase (Homo sapiens), P04062. Potency, µM; in the data active means potency below about 15 µM; inconclusive means mostly about 16 µM to 33 µM;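 further: the screen sought inhibitors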
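Compounds titrated against 0.2 nM normal enzyme, 30 uM resorufin beta-D-glucopyranoside substrate, citrate/phosphate buffer with taurocholate and tween-20, pH 5.9. Reaction ran 20 min at room temperature; fluorescence (Ex 548/Em 600) gave AC50.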
Tau fil binding = qHTS Assay for Tau Filament Binding | Microtubule-associated protein tau (Homo sapiens), P10636 | recombinant tau filaments, thioflavin S fluorescence, 15 h; filaments grown with octadecylsulfate alongside compound | Potency, µM (titrated, usually from 57.1 µM), for inactives: at the top dose activity change, negative = inhibition | actives 2% (n = 71,000) | AID 596, 2007;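 further: on the % scale 0 is the no-effect control and ±100 the full control effect; actives lower thioflavin S fluorescence by blocking filaments or displacing dye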
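His-tagged recombinant human tau (exons 2, 3, 10; 1 uM final) fibrillized with 30 uM sodium octadecylsulfate, 15 h at 37 C, in pH 7.4 HEPES buffer with 10 uM thioflavine S and 5 mM DTT. Reduced ThS fluorescence (450/510 nm) marks activity.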
The depositor's hits bear a star; i = inactive; ? = inconclusive; . = not tested or not shown. Unless noted, the call rests on the fitted dose curve; in most records, active means well fitted curve in the direction sought with a large enough effect; inconclusive means small, poorly fitted or top-dose-only effect, or another doubt; inactive means no such curve, though single readings can be large; an effect the other way counts as inactive or inconclusive. Potency means the concentration at half of the fitted maximal effect.

SMILES	Hsp90 Hop PPI	PK Bst	15-hLO inh	USP2a inhib	GBA mod	Tau fil binding
COc1ccc(CNc2ccnc(-c3ccoc3)n2)c(OC)c1	-16.1%	.	-23.4%	162.2%	.	-17.3%
C=CCn1c(SCC(=O)NCCCC)nc2scc(-c3ccco3)c2c1=O	-8.0%	>57	5.01µM*	0.0%	?	148.3%
C=CC(C1=CC(=O)C(OC)=CC1=O)c1ccc(O)cc1 (stereo unspecified)	.	.	25.1µM*	-25.7%	.	.
Cc1ccc(C(=O)C2CCN(CC(=O)Nc3ccc(N(C)C)cc3)CC2)cc1	-16.3%	>57	-17.0%	7.1%	.	20µM*
COc1ccc(NC(=O)N2CCCCC2)cc1	-1.4%	>11.4	-1.9%	3.6%	>76.9	-3.2%
O=S(=O)(NCCN1CCCC1)c1cccc2cccnc12	-4.6%	.	10µM*	.	.	?
CCOC(=O)c1sc2nc(SCC#N)n(CC3CCCO3)c(=O)c2c1C (stereo unspecified)	-6.8%	>57	0.8%	5.0%	>76.9	15.0%
CCN1CCN(c2ccc(NC(=O)Cc3ccccc3)cc2)CC1	-3.4%	>57	3.2%	2.5%	i	-18.8%
CC(C)(C)N(C=C(Cl)Cl)C(=O)NC1CCCCC1	1.5%	.	4.9%	0.0%	.	-8.2%
CCN(CC)S(=O)(=O)c1ccc(OCC(=O)NCc2ccccc2)cc1	-3.7%	>57	1.6%	6.2%	>76.9	5.6%
COc1ccccc1Cn1c(-c2ccco2)nc2nc3ccccc3nc21	-0.9%	>57	-2.0%	39.2%	>76.9	15.8µM*
CCCCNC(=O)Nc1ccon1	-5.1%	>57	-2.3%	7.1%	>76.9	-2.9%
COc1ccccc1-c1nc(C#N)c(N2CCN(c3ccccc3)CC2)o1	?	.	0.8%	-6.6%	10.1*	105.0%
COc1ccc(C2c3c(oc4ccccc4c3=O)C(=O)N2c2ccccn2)cc1 (stereo unspecified)	-3.3%	.	4.5%	.	.	130.9%
CS(=O)(=O)N1CCCC(C(=O)NCCc2ccc(Cl)cc2)C1 (stereo unspecified)	-1.7%	>57	-11.4%	2.5%	>76.9	0.8%
CCOC(=O)c1nn(-c2ccccc2)c(=O)c2c(N)scc12	-4.9%	.	5.01µM*	-1.3%	>76.9	-20.2%
N#Cc1nc(-c2ccc(OCc3ccccc3)cc2)oc1N1CCC(C(N)=O)CC1	-8.5%	4.87*	?	-3.4%	>76.9	58.7%
C=CCn1c(SCC(=O)NC2CCCC2)nc2scc(-c3ccco3)c2c1=O	-4.3%	>57	?	39.2%	.	107.0%
Cc1ccc(N2CCN(C(=S)c3ccc(N(C)C)cc3)CC2)cc1	?	>57	?	31.2%	>76.9	12.6µM*
COc1cc(NC(=O)Nc2cccc(C(C)=O)c2)cc(OC)c1OC	0.2%	>57	3.3%	22.0%	>76.9	-1.4%
COc1ccc(/C=C/C(=O)c2cc(O)ccc2O)cc1	.	.	20µM*	0.9%	.	.
Cc1cc(C)nc(N2CCC(C(=O)Nc3nnc(C)s3)CC2)n1	-2.0%	>57	0.6%	11.6%	3.03*	-3.1%
CCOc1ccc(C2C(C#N)=C(N)SC(N)=C2C#N)c(OCC)c1	-8.1%	>57	10µM*	3.8%	>76.9	62.6%
CCCCCCc1ccc(-c2ncc(N)cn2)cc1	-3.5%	.	-23.4%	?	.	25.1µM*
C=CCn1c(-c2c[nH]c3ccccc23)n[nH]c1=S	0.4%	>11.4	-22.8%	9.0%	>76.9	-6.5%
COc1cc(C2NC(=O)NC(C)=C2C(=O)OC(C)(C)C)ccc1OCC(=O)O (stereo unspecified)	-1.7%	>57	5.8%	1.1%	>76.9	3.9%
O=C(Nc1ccc(OC(=O)c2ccncc2)cc1)c1ccncc1	-6.7%	>11.4	-17.4%	-3.2%	1.86*	-7.7%
COc1cc(S(=O)(=O)N2CCC(O)(c3cccc(C(F)(F)F)c3)CC2)ccc1-n1cnnn1	62.9%	>57	-1.0%	.	>76.9	-19.8%
O=c1c(-c2ccc(F)cc2)nc2cncnc2n1Cc1ccc(F)cc1	0.6%	.	7.2%	52.0%	.	12.6µM*
